Assay results published in ChEMBL document CHEMBL4513216, “Probing the Open Global Health Chemical Diversity Library for Multistage-Active Starting Points for Next-Generation Antimalarials” (ACS Infect Dis, 2020).
Out of some 69,000 compounds screened, about 8,600 (12%) showed an effect of 50% or more. Shown is part of a subset that was picked to be rich in strong results.

These compounds were tested on Plasmodium berghei (assay: Screen against P. berghei liver stage (PbLuc), transformed with Luciferase, at 10uM). Conditions: tested at 10 uM.
Assay type: functional, HepG2

Row | Compound | INHIBITION [%]
1 | Cc1ccc(-c2nc(CNC3CCc4ncnn4C3)no2)cc1 (stereo not given) | 0.411
2 | OC[C@@H]1CCCN1Cc1cn(C2CCN(C3CCCC3)CC2)nn1 | 54.4
3 | CCN(CC1CN(Cc2ncc(C)o2)CCO1)c1cccnn1 (stereo not given) | -17.4
4 | CCOc1ncccc1CNC(=O)Nc1ccccc1 | 31.3
5 | CN(C)c1ncc(-c2cccc(C(N)=O)c2)c(C2CNCCO2)n1 (stereo not given) | 17.3
6 | NC(=O)N1CC2(CCNCC2)c2cc(Cl)ccc21 | 19.1
7 | Cc1cnn(CCNCC(=O)N(C)C(C)c2ccccc2)c1 (stereo not given) | 19.7
8 | O=C1CC(C(=O)NCc2ccccc2Oc2ccccc2F)CCN1 (stereo not given) | 8.38
9 | CN(C1CCN(C(=O)NCCc2ccc(F)cc2F)CC1)S(C)(=O)=O | 39.7
10 | COc1cc(NC(=O)N2CCCC2c2ccco2)cc(OC)c1 (stereo not given) | 45.5
11 | COC(=O)c1ccc(C(=O)NCC(O)c2cccn2C)cc1 (stereo not given) | -52.5
12 | COCC(=O)NC1(c2cccc(C(F)(F)F)c2)CCC1 | 38.7
13 | NCCn1nc(C2CCN(Cc3ccccc3)C2)c2nccnc21 (stereo not given) | 60.5
14 | c1cc(CO[C@@H]2CC[C@H]3[C@H]2OCCN3CC2CCOCC2)ccn1 | 68.8
15 | CC(C)N1CCC(Nc2ccn(C)n2)C1=O (stereo not given) | 23.1
16 | Cc1c(C(=O)O)oc2ccc(I)cc12 | 26.3
17 | N[C@H]1CN(CCCOc2ccccc2)C[C@@H]1C1CC1 | 53.8
18 | O=C(CN1CCc2c(ncn2C2CC2)C1)NC1CCOCC1 | 5.7
19 | CC1CN(C)CCN1C(=O)Nc1nc(-c2ccc[nH]2)cs1 (stereo not given) | 6.33
20 | CN(Cc1ccccc1)C(=O)CN1CCCCC1Cn1cncn1 (stereo not given) | 25.6
21 | Cc1ccc2c(n1)N(C)CCN(Cc1cnn(C)c1)C2 | 49.4
22 | O=C(c1cc2c([nH]c1=O)CCC2)N1CCCCC1c1cccc(F)c1 (stereo not given) | 54.7
23 | CCCOc1ccccc1CN[C@@H]1CCC[C@H]1Cc1cc(C)no1 | 54.5
24 | N#Cc1ccc(OC[C@]23COC[C@H]2CN(c2ncccn2)C3)nc1 | -7.29

Row | Compound | INHIBITION [%]
25 | c1cncc(N2CCOCC3(CN(Cc4cccs4)CCO3)C2)c1 (stereo not given) | 53.2
26 | COc1cccc(CNc2c(O)c(=O)c2=O)c1 | 0.207
27 | CC(C)CN1CCS(=O)(=O)[C@@H]2CCN(S(=O)(=O)c3ccccc3)CC[C@@H]21 | 8.85
28 | O=C(NCCn1nc2ccccn2c1=O)c1scnc1Cl | 17.02
29 | O=C(NC1CCC1)[C@H]1C[C@H]2CN(S(=O)(=O)c3ccccc3)C[C@@H]1O2 | 51.2
30 | COc1c(C2CCCN2CC(=O)Nc2nc(C)cs2)c(C)nn1C (stereo not given) | 31.9
31 | O=C(NCc1cn2c(n1)CN(Cc1nccs1)CC2)C1CCC1 | 11.4
32 | N#CC1(NC(=O)c2ccc(-c3nc(C4CC4)n[nH]3)cc2)CC1 | 8.38
33 | COC(=O)c1ccc(N2CCC(c3ccccc3)CC2)nn1 | -18.5
34 | CCOCCCC(=O)NCc1cn2cc(Br)ccc2n1 | 11.1
35 | CCSCCC(=O)Nc1ncn(Cc2cccnc2)n1 | -11.1
36 | O=C(NCCN1CCCS1(=O)=O)c1scnc1Cl | 40.2
37 | CC(C)(C)c1nnc(CN2CCOC(Cn3cncn3)C2)o1 (stereo not given) | 40.3
38 | Cc1csc(C2(NCc3nc(-c4ccco4)no3)CCCC2)n1 | 62
39 | CC(C(=O)NC1CC1)n1nc(-c2cccs2)cc(N)c1=O (stereo not given) | 23.9
40 | OCC1CCCN1c1cc(NCc2cccs2)ncn1 (stereo not given) | 31.3
41 | CCC[C@@H]1CN(Cc2ccccc2C#N)C[C@H]1NC(C)=O | 17.5
42 | O=C(NCc1ccco1)[C@H]1CC[C@@H]2[C@@H](CCN2c2ncc(F)cn2)O1 | 38.1
43 | CC(=O)N1CCC2(CCCN(C(=O)c3ccccc3)C2)C1 (stereo not given) | 22.2
44 | Cc1cc(N2CCN(C(=O)c3cnn(C(C)C)c3)CC2)cc(C)n1 | 3
45 | COc1cc(CNC(=O)COC2CCCCC2)ccc1O | 26.5
46 | CC(C)(C)NC(=O)COc1ccc(CNCc2ccccn2)cc1 | -6.39
47 | CN1[C@H](CN2CCCC2)C[C@@H]2CN(Cc3ccoc3)CC[C@@H]21 | -14.3
48 | CCCC(N)CNS(=O)(=O)Cc1cccc(C#N)c1 (stereo not given) | 39.3

Row | Compound | INHIBITION [%]
49 | CC(C)N(C)C(=O)c1ccc(CNc2ncc(C#N)cc2Cl)cc1 | 44.5
50 | COc1cccc(CNC(=O)c2nc3c(o2)CN(C(=O)N(C)C)C3)c1 | 48.2
51 | Cc1nc(NC(=O)OC(C)(C)C)sc1C#N | 53.4
52 | Cc1nc(N)nc(C)c1CC(=O)N1CCCCC1c1cccc(F)c1 (stereo not given) | 19.3
53 | CCC[C@@H]1CN(Cc2ccccc2-c2ccco2)C[C@H]1NC(C)=O | -20
54 | CS(=O)(=O)N1CCCC12CCCN(C(=O)c1ccncc1)C2 (stereo not given) | 10.7
55 | CC(C)NC(=O)N1CCC2(CC1)Cc1ccccc1CN(C)C2=O | -6.25
56 | O=C(c1ccc2c(c1)CCC2)N1CC[C@H](O)[C@]2(CCCO2)C1 | 32.3
57 | CN(C)c1ccc(C(=O)N2CCCC(n3cncn3)C2)nn1 (stereo not given) | 0.411
58 | Cc1ccc(-c2noc(Cn3nc(C(N)=O)ccc3=O)n2)cc1 | 28.2
59 | c1cncc(-c2noc(C3CN(Cc4cccs4)C3)n2)c1 | 22.2
60 | Cn1ccc2c(NC(=O)Cn3ncc4c(c3=O)CCCCC4)cccc21 | 6.29
61 | CN(C)c1cccc(C(=O)N2C[C@@H]3CC[C@H]2CN(C(=O)C2CCC2)C3)c1 | 50.3
62 | CC(C)C1CN(C(=O)c2ccccc2)CCS1 (stereo not given) | 61.3
63 | CC(C)C1CN(c2cccc(C#N)n2)CCCN1CC1CC1 (stereo not given) | 33.9
64 | Cc1cn2c(n1)CCC(NC(=O)CCC(F)(F)F)C2 (stereo not given) | 54.9
65 | CC(C)(N)c1cn(C2CCN(C3CCSCC3)CC2)nn1 | -7.77
66 | CO[C@@H]1CCN(Cc2cnn(C)c2)[C@@H]2CN(Cc3ccco3)C[C@@H]21 | 7.11
67 | CC(=O)N1CCCC(c2ccc3sc(N)nc3n2)C1 (stereo not given) | 26.3
68 | Cc1nc(C)n(C2CCCN(C(=O)c3cscn3)C2)n1 (stereo not given) | 60.2
69 | c1csc(CN2C[C@@H](n3cccn3)[C@H]3OCCC[C@H]32)c1 | -2.41
70 | O=C(c1cnc[nH]1)N1CCC(Oc2cccnc2)CC1 | 55.9
